Data published in PubChem BioAssay.
The source made the active and inactive calls. Unless noted, no rule for the calls is given here.

target: Homeobox protein Hox-A13 (Mus musculus) (UniProt Q62424); test: inhibitors of HoxA13-DNA binding, primary screen, biochemical, fluorescence polarization, labeled oligonucleotide (AID 1185); details: 15 min, higher = more signal, called active from +8 up or from −8 down
Sequence (Q62424 whole entry, looked up): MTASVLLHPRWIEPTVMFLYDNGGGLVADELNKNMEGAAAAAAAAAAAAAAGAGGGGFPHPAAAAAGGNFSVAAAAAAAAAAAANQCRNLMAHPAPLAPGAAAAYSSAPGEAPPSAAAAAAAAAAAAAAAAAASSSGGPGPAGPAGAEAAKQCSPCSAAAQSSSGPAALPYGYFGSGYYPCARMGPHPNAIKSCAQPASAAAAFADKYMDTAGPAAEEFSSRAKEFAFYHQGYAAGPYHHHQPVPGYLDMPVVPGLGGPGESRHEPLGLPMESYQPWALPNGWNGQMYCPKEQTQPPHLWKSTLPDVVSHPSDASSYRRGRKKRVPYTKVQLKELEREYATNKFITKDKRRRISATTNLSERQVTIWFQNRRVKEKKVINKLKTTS

Row | SMILES | z-score
1 | CN1C(=O)C2C=CC(C(O)COCc3ccccc3)N(Nc3ccc([N+](=O)[O-])cc3[N+](=O)[O-])C2C1=O (centres undefined) | -4.41 (inactive)
2 | COC(=O)C1=CC(c2ccc(CO)cc2)=CC(C2CC2)N(Cc2cc3c(cc2Br)OCO3)C=C1C(=O)OC (centres undefined) | -5.19 (inactive)
3 | C=CC[C@H](O)c1ccc(O)c(F)c1 | -1.51 (inactive)
4 | COc1ccc(C(O)C2C=CC3C(=O)N(c4ccccc4)C(=O)C3N2Nc2ccccc2F)c2ccccc12 (centres undefined) | -3.14 (inactive)
5 | C=C(COC)C(=O)CC[C@@H](OC(=O)c1ccccc1-c1ccccc1C(=O)O)c1ccccc1OCCO | -5.71 (inactive)
6 | COC(=O)C(CC#Cc1ccc2c(c1)[C@]1(C(=O)N2)[C@H](C(=O)N2CCCCCCC2)[C@H]2C(=O)O[C@H](c3ccccc3)[C@H](c3ccccc3)N2[C@@H]1c1ccc(OCCO)cc1)C(=O)OC | -6.85 (inactive)
7 | C[C@H]1C2[C@H](Cc3ccccc3)NC(=O)[C@]23C(=O)N[C@@H](Cc2ccccc2)C(=O)N2CCC[C@H]2C(=O)NC/C=C/CC/C=C/C3[C@@H]2O[C@]12C (some centres undefined) | -7.13 (inactive)
8 | CCCC[C@@H](O)C1=C(C)Cn2c(=O)n(-c3ccccc3)c(=O)n2[C@H]1CO | -0.901 (inactive)
9 | CC(C)c1ccc(NN2C(C(O)C3CCCCC3)C=CC3C(=O)N(c4ccccc4)C(=O)C32)cc1 (centres undefined) | -2.78 (inactive)

system: not listed separately; test: inhibitors of hydroxyurea-induced Chk1 phosphorylation, primary screen, imaging, HeLa, phospho-Chk1 antibody, percent positive cells (AID 1186); details: hydroxyurea-induced phospho-Chk1 immunofluorescence imaging, higher = more signal

Row | SMILES | z-score
10 | COCCOC(=O)N1C(=O)[C@@]2(c3cc(C#CCC(C(=O)OC)C(=O)OC)ccc31)[C@H](C(N)=O)[C@H]1C(=O)O[C@H](c3ccccc3)[C@H](c3ccccc3)N1[C@@H]2c1ccccc1OCCO | -0.663 (inactive)
11 | C=C(COC)/C(=C/C[C@@H](OC(C)=O)c1cccc(OCCO)c1)c1cnc2ccccc2c1 | 0.271 (inactive)
12 | CC(C)[Si](C#Cc1ccccc1)(O[C@H](c1ccccc1)c1cn(Cc2ccccc2)nn1)C(C)C | 0.0998 (inactive)
13 | C[C@]1(C(=O)O)c2ccccc2C(=O)N(Cc2cc(C(F)(F)F)cc(C(F)(F)F)c2)[C@H]1c1ccc(CO)cc1 | 0.19 (inactive)
14 | [N-]=[N+]=NCc1ccccc1[C@H]1OC(c2ccc(OCCCO)cc2)=N[C@@]1(CCS(=O)(=O)c1ccccc1)C(=O)NCCN1CCOCC1 | -0.0238 (inactive)
15 | C=CC[C@@]1(C(=O)NCCCOC)N=C(c2ccc(OCCCO)cc2)O[C@@H]1c1ccccc1CN=[N+]=[N-] | -0.551 (inactive)
16 | CC(=O)NCCCC[C@@H]1NC(=O)[C@H]2C[C@@H](C(=O)O)[C@@H](c3cccc(OCCO)c3)N2C1=O | 0.165 (inactive)
17 | C=CCNC(=O)[C@H]1[C@@H]2C(=O)O[C@@H](c3ccccc3)[C@@H](c3ccccc3)N2[C@@H](c2ccc(O)cc2)[C@]12C(=O)Nc1ccccc12 | 0.0866 (inactive)
18 | Cc1ccc(S[C@]2(C(=O)NC(C)C)CC(=O)N(Cc3ccccc3)[C@@H]2c2ccc(CO)cc2I)cc1 | -0.641 (inactive)
19 | COC(=O)c1ccc(OC)c(/C=C\CC(OC(=O)c2ccncc2)c2ccccc2)c1 (centres undefined) | -0.843 (inactive)
20 | COc1ccc([Si](C)(C)[C@H]2[C@H](CC(=O)N(CCO)Cc3ccccc3)O[C@@]3(C(=O)N(Cc4ccc(N5C(=O)c6cccc7cccc5c67)cc4)c4ccccc43)[C@@H]2C)cc1 | -0.664 (inactive)
21 | C=C(C)C1CN([C@H](CO)c2ccccc2)C(=O)/C1=C\c1ccccc1 (some centres undefined) | -0.484 (inactive)
22 | C[N+](C)(C)CCCC[C@@H]1NC(=O)[C@H]2C[C@@H](C(=O)NCCCCCN)[C@@H](c3ccc(O)cc3)N2C1=O | 0.932 (inactive)
23 | CC(=O)NCCCC[C@@H]1NC(=O)[C@H]2C[C@@H](C(=O)NCCCCCN)[C@@H](c3ccc(O)cc3)N2C1=O | 0.32 (inactive)
24 | O=C1c2ccccc2[C@](Cc2ccccc2I)(C(=O)NCCN2CCOCC2)[C@H](c2ccc(CO)cc2)N1Cc1ccccc1C(F)(F)F | -0.0107 (inactive)
25 | CCOC(=O)C[C@H]1[C@H](OC(=O)c2ccc(-c3ccccc3)cc2)[C@@H](NC(=O)c2ccc(-c3ccccc3)cc2)c2cc(OCCCO)ccc2N1C(=O)c1ccccc1 | -0.166 (inactive)
26 | COC(=O)C1=CC(CCCO)=CC(c2ccc(CN3CCCC3)cc2)N(C)C=C1C(=O)OC (centres undefined) | -0.118 (inactive)
27 | CCCC1(C(=O)OC)C=C2C(=C(C(C)C)C(=O)C2C)CN1 (centres undefined) | 0.493 (inactive)

Row | SMILES | z-score
28 | C=CCOC(=O)[C@H]1[C@@H]2C(=O)O[C@@H](c3ccccc3)[C@@H](c3ccccc3)N2[C@@H](c2ccc(OCCOC(=O)[C@H]3C[C@H]4C(=O)NCC(=O)N4[C@H]3c3cccc(OCCO)c3)cc2)[C@]12C(=O)Nc1ccc(I)cc12 | -1.38 (inactive)
29 | C=CCNC(=O)[C@H]1[C@@H]2C(=O)O[C@@H](c3ccccc3)[C@@H](c3ccccc3)N2[C@@H](c2ccc(O)cc2)[C@]12C(=O)N(C(=O)OCCOC)c1ccc(C#Cc3ccc(OC)cc3)cc12 | 0.0708 (inactive)
30 | CS(=O)(=O)CCOC(=O)C1=CC(CCCO)=CC(C2CC2)N(Cc2sc3ccccc3c2Cl)C=C1C(=O)OCCS(C)(=O)=O (centres undefined) | -0.207 (inactive)
31 | CC(C)(C)OC(=O)CC[C@@]1(C(=O)N2CCOCC2)N=C(c2ccc(OCCCO)cc2)O[C@@H]1c1ccccc1CN=[N+]=[N-] | 0.158 (inactive)
32 | CN1C(=O)C2C=CC(C(O)c3ccc(I)cc3)N(N(c3ccccc3)c3ccccc3)C2C1=O (centres undefined) | -0.839 (inactive)
33 | CC(C)(C)OC(=O)N1[C@@H](C=C(Br)Br)COC1(C)C | -0.35 (inactive)
34 | CCCN1C(=O)[C@@]2(c3ccc([N+](=O)[O-])cc3)CC(=O)N(C3CCCCC3)[C@@H]2c2ccc(CO)cc21 | 0.257 (inactive)
35 | C=CCNC(=O)[C@H]1[C@@H]2C(=O)O[C@@H](c3ccccc3)[C@@H](c3ccccc3)N2[C@@H](c2ccc(OCCO)cc2)[C@]12C(=O)N(C(=O)OCCOC)c1ccc(C#CCC(C(=O)OC)C(=O)OC)cc12 | 0.338 (inactive)
36 | CN1C(=O)C2C=CC(C(O)COCc3ccccc3)N(Nc3ccc([N+](=O)[O-])cc3[N+](=O)[O-])C2C1=O (centres undefined) | -0.589 (inactive)
37 | COC(=O)C1=CC(c2ccc(CO)cc2)=CC(C2CC2)N(Cc2cc3c(cc2Br)OCO3)C=C1C(=O)OC (centres undefined) | 0.0404 (inactive)
38 | C=CC[C@H](O)c1ccc(O)c(F)c1 | -0.316 (inactive)
39 | COc1ccc(C(O)C2C=CC3C(=O)N(c4ccccc4)C(=O)C3N2Nc2ccccc2F)c2ccccc12 (centres undefined) | 0.0395 (inactive)
40 | C=C(COC)C(=O)CC[C@@H](OC(=O)c1ccccc1-c1ccccc1C(=O)O)c1ccccc1OCCO | 0.788 (inactive)
41 | COC(=O)C(CC#Cc1ccc2c(c1)[C@]1(C(=O)N2)[C@H](C(=O)N2CCCCCCC2)[C@H]2C(=O)O[C@H](c3ccccc3)[C@H](c3ccccc3)N2[C@@H]1c1ccc(OCCO)cc1)C(=O)OC | 0.185 (inactive)
42 | C[C@H]1C2[C@H](Cc3ccccc3)NC(=O)[C@]23C(=O)N[C@@H](Cc2ccccc2)C(=O)N2CCC[C@H]2C(=O)NC/C=C/CC/C=C/C3[C@@H]2O[C@]12C (some centres undefined) | -0.234 (inactive)
43 | CCCC[C@@H](O)C1=C(C)Cn2c(=O)n(-c3ccccc3)c(=O)n2[C@H]1CO | -0.522 (inactive)
44 | CC(C)c1ccc(NN2C(C(O)C3CCCCC3)C=CC3C(=O)N(c4ccccc4)C(=O)C32)cc1 (centres undefined) | 0.333 (inactive)
